PubChem BioAssay AID1347416 (National Center for Advancing Translational Sciences (NCATS), 2020)
The campaign covered roughly 4,100 compounds. About 1,600 (39%) were called active. Another 25% or so got no clear call; they are omitted. The list shows a part of the results. A number with no mark means an inactive call. Calls follow the shape of the dose curve; as a rule, active = well fitted inhibition curve with a large enough effect; inconclusive = small, poorly fitted or top-dose-only effect; inactive = no such curve, though single readings can be large or run the other way.

Test: qHTS Validation assay for Inhibitors of Plasmodium falciparum Dd2 growth in vitro; also: nearly all actives have a fitted effect of over 70% in size
Conditions: P. falciparum Dd2 in RBCs, SYBR Green growth, 72 h; series mostly up to 28.7 µM; activity change, negative = inhibition: at the top concentration
In short: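 P. falciparum Dd2-infected red blood cells (2.5% hematocrit, 0.3% parasitemia) grown 72 h at 37 °C under 5% O2 with compounds in a titration, 29 uM to 0.5 nM final. Growth read as SYBR Green-1 fluorescence after ~16 h lysis; artesunate 300 nM as positive control.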
% is scaled to controls: 0 for no effect and ±100 for the full control effect; potency is read from the fitted curve at half-maximal effect.

Compound | Potency | activity change, negative = inhibition
COc1ccc(-c2noc([C@@H]3CCCN3C(=O)CCCc3ccccc3)n2)cc1 |  | 1.4%
CC(Oc1ccc(F)cc1)C(=O)Nc1cc(C(F)(F)F)ccc1-n1cncn1 (stereo not given) | 1.68 µM (active) | 
CCN1CCN(c2cc(C)c3cc(NC(=O)/C=C/c4cccc(OC)c4OC)ccc3n2)CC1 | 5.96 µM (active) | 
O=c1[nH]c(N2CCOCC2)nc2c1CCN(Cc1ccccc1Br)CC2 | 15 µM (active) | 
Cc1ccccc1-n1c(=O)/c(=C\c2ccco2)s/c1=C(/C#N)C(=O)Nc1ccccc1 | 5.31 µM (active) | 
COc1ccc(C(=O)N2CCC(n3c(C)cnc3-c3ccccc3)CC2)c(OC)c1 |  | -11.3%
O=C1NC(=NC2CCCCC2)C2(CCCN([S+](=O)([O-])c3ccccc3)C2)N1c1cccnc1 (stereo not given) |  | -14.7%
CCOC(=O)Cn1c(=NC(=O)C2CC2)sc2c(C)cc(C)cc21 |  | -25.1%
CCOC(=O)c1c(-c2ccccc2)oc2ccc(O)c(CN3CCCC3)c12 | 0.596 µM (active) | 
CC(=O)Nc1cccc(-c2ccnc(-c3nnc(C)n3Cc3ccccc3)c2)c1 |  | -23% [at 43.1 µM]
CNC(=O)c1cnc2c(c1)N(C(=O)Cc1ccc(C(C)C)cc1)CCC2 |  | 23.4% [at 43.1 µM]
CC(=O)N1C[C@@H]2CCCN3CCC[C@@H]([C@H]23)[C@H]1CCCC(=O)Nc1ccccc1 |  | -1.67%
Cc1oc2ccc(O)c(CN3CCCCCC3)c2c1C(=O)Nc1cccc(Cl)c1C | 0.842 µM (active) | 
CCC(Sc1nc2c(c(=O)n1CC)SC(C)C2)C(=O)OC (stereo not given) |  | 22.8%
CCC(C)N(CCNC(=O)c1ccc2c(c1)NC(=O)c1ccccc1S2)C1CCCCC1 (stereo not given) | 13.3 µM (active) | 
COc1ccc2c(c1)CCc1c-2n[nH]c1C(=O)N1CCc2c(nc3cc(-c4ccccc4)[nH]n3c2=O)C1 |  | 18.7%
Cc1ccccc1NC(=O)c1cc(C(=O)c2cc(Cl)ccc2O)cn(-c2ccccc2C)c1=O | 0.376 µM (active) | 
CC(=O)Nc1cccc(C(=O)N2CCC3(CC2)N=C(c2ccc(C)cc2)NO3)c1 | 0.842 µM (active) | 
CCc1ccc2oc(-c3ccc(NC(=O)c4cc5ccccc5o4)cc3)nc2c1 |  | -19.7%
CCc1nc2c(c(-c3ccc(O)cc3)n1)CCN(Cc1ccc(OC(F)(F)F)cc1)CC2 | 1.5 µM (active) | 

Compound | Potency | activity change, negative = inhibition
CCn1cc(C(=O)NCCCN2CCCC(C)C2)c(=O)c2cc(S(=O)(=O)N(C)C3CCCCC3)ccc21 (stereo not given) | 8.41 µM (active) | 
CCOC(=O)C1(Cc2ccccc2Cl)CCNCC1 | 2.66 µM (active) | 
Cc1cc(N2CCN(C)CC2)nc2ccc(NC(=O)Nc3cccc(Cl)c3)cc12 | 4.22 µM (active) | 
Cc1noc(C)c1S(=O)(=O)NCC(=O)N1CCCCCCNC(=O)CC1c1ccccc1 (stereo not given) |  | 4.88%
COc1cccc(Cn2c(Oc3ccccc3)nc3c2c(=O)n(C)c(=O)n3C)c1 | 4.73 µM (active) | 
CCCS(=O)(=O)N1CC(=O)N(c2cccc(F)c2)C(C)(C(=O)NC2CCCCCC2)C1 (stereo not given) |  | 23.3%
CCN1CCCC(c2nc3ccc(F)cc3c(=O)[nH]2)C1 (stereo not given) |  | -2.32% [at 43.1 µM]
CCc1ccc(NC(=O)C(=O)NCC(c2ccc3c(c2)OCO3)N2CCOCC2)cc1 (stereo not given) |  | 0%
O=C1NCCCCCCN(C(=O)C2CCC2)[C@H]2C[C@H](c3nc(-c4cccnc4)no3)C[C@@H]12 |  | 3.93%
COC1CCOC2(CCN(C(=O)CCn3nc(C)cc3C)CC2)C1 (stereo not given) |  | 14%
Cc1nn(C)cc1CN1CCC(O)(c2ccccc2)[C@H](N2CCCC2)C1 (stereo not given in full) |  | -28.5%
CCN1CCN(Cc2ccc(NC(=O)c3ccc(C)c(NC(=O)C4=NN(c5ccccc5)C(=O)C4)c3)cc2C(F)(F)F)CC1 | 8.41 µM (active) | 
Cc1noc(C)c1-c1cc2c(cc(C)n2C)c(NCCN(C)C)n1 |  | -28.9% [at 43.1 µM]
O=C(c1cccs1)N1CCC(O)(c2ccccc2)[C@H](N2CCCC2)C1 (stereo not given in full) | 9.44 µM (active) | 
COc1ccc(NC(=O)c2nnn3c2CN(Cc2cccc(Cl)c2)C(=O)CC3)c(C)c1 | 2.17 µM (active) | 
CC(=O)N1c2c(cc(Br)cc2S(=O)(=O)N2CCN(c3cc(C)ccc3C)CC2)CC1C (stereo not given) | 11.9 µM (active) | 
CCC1=Nc2cc(C(=O)NCc3ccco3)ccc2Sc2ccc(C)cc21 | 8.41 µM (active) | 
COC(=O)CC1Oc2ccc(Cl)cc2-n2cc(-c3ccc(F)cc3)nc21 (stereo not given) | 4.22 µM (active) | 
O=C(c1cccc(Cl)c1)N1CCC(c2nc3c(nnn3Cc3ccc(F)cc3F)c(=O)[nH]2)CC1 | 5.96 µM (active) | 
Cc1ccc(NC(=O)c2c(C)oc3ccc(O)c(CN4CCCCCC4)c23)c(C)c1 | 4.73 µM (active) | 

Compound | Potency | activity change, negative = inhibition
CCOC(=O)c1ccc(NC(=O)Cn2c(-c3cnccn3)nc(C)c(CCO)c2=O)cc1 |  | 0%
CC(C)(C)c1ccc(C(=O)N2CCCC(c3nc4c(nnn4Cc4cccc(F)c4)c(=O)[nH]3)C2)cc1 (stereo not given) | 16.8 µM (active) | 
CC(C)N1CCC(NC(=O)NC2CCCCC2)CC1 |  | 42.7%
CCCCCC(O)(c1ccc(OC)cc1)C(CN1CCOCC1)c1ccccc1 (stereo not given) | 2.11 µM (active) | 
Cc1noc(-c2cn(C3CCN(C(=O)c4ccc(C)s4)C3)nn2)n1 (stereo not given) |  | 30%
Oc1c(CN2CCCCC2)cc(COCc2ccccc2)c2cccnc12 | 8.41 µM (active) | 
COC(=O)C1C2C=CC3(CN(Cc4cccs4)C(=O)C13)O2 (stereo not given) |  | 34.7%
Cc1ccncc1C(=O)NCC(=O)N1CCCCCNC(=O)CC1c1ccccc1 (stereo not given) |  | 1.1%
Cc1nnc(NC(=O)C2c3ccccc3C(=O)N(CC(C)C)C23CCCCC3)s1 (stereo not given) | 15 µM (active) | 
CC(Oc1ccccc1)C(=O)NC1CCN(c2cc(C(F)(F)F)ncn2)CC1 (stereo not given) |  | -10.9%
Cc1cccn2c(=O)c3cc(C(=O)NC(C)c4ccccc4)c(=N)n(CCOCCO)c3nc12 (stereo not given) | 10.6 µM (active) | 
COc1cccc(-c2cc3c(=O)n(CCNC(=O)c4cccc5[nH]ccc45)ccn3n2)c1 |  | -19.8%
CCC(=O)N1c2ccccc2CC1C(=O)NCc1ccccc1C (stereo not given) |  | -8.52%
COc1ccc2nc(N(Cc3cccnc3)C(=O)CCc3ccccc3)sc2c1 | 6.68 µM (active) | 
CN1N=C2c3ccccc3CCC2C1c1ccc(F)cc1 (stereo not given) | 5.96 µM (active) | 
COC(=O)c1ccc(Nc2ncnc3c2nc2n3CCCC2)cc1 |  | -21.5%
O=C(CSc1nc(-c2ccccc2)no1)N1CCN(c2ccc(F)cc2)CC1 | 4.22 µM (active) | 
COC(=O)c1cc(NC(=O)CC2C(=O)OCCN2Cc2ccccc2)cc(C(=O)OC)c1 (stereo not given) |  | 18.7%
CCN1CCN(C(=O)c2ccc3c(c2)N(Cc2ccccc2F)C(=O)c2ccccc2S3=O)CC1 (stereo not given) | 0.842 µM (active) | 
Cc1cc(OCCn2cc(C(=O)c3ccco3)c3ccccc32)ccc1Cl | 5.31 µM (active) | 
